From PubChem BioAssay
Rows were chosen to be rich in hits. Some 2.9% of all compounds tested hit in one or more screens of this group.
ADAM10 inh = inhibitors of human ADAM10 | AID 720582 | inhibition, % at 7 µM | 370,000 compounds, 0.62% hits | O14672 | recombinant ADAM10, EDANS/DABCYL FRET peptide cleavage, 3 h;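 active = inhibition above a per-campaign cutoff equal to the mean of compounds falling between control-based bounds plus 3 SD, cut at about 20% in these data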
PLC-gamma1 inh = PLC-gamma1 (human) inhibition, primary screen | 370,000 compounds, 0.84% hits | P19174 | purified PLC-gamma1, fluorogenic substrate, fluorescence | inhibition, % at 12.2 µM | AID 720700
PLC-beta3 inh = blocks human PLC-beta3 enzyme activity; 370,000 compounds, 0.18% hits; inhibition, % at 12.2 µM; AID 720704; Purified PLC-beta3, fluorogenic substrate, fluorescence; in the data active = inhibition above about 11%
ADAM17 inh = inhibits human ADAM17 | recombinant ADAM17, EDANS/DABCYL FRET peptide cleavage | inhibition, % at 6.95 µM | 370,000 compounds, 0.83% hits | AID 720648;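 active = inhibition above the mean of compounds lying between control limits plus 3 SD, set per campaign, cut at about 8.5% in these data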
KLK7 zymogen act = activates the human kallikrein-7 zymogen. purified proKLK7, EDANS-DABCYL substrate fluorescence; 100% is mature enzyme control, 0% vehicle. activation, % at 7 µM. 370,000 compounds, 0.9% hits;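 active = activation above the mean of all tested compounds plus 3 SD, computed per campaign excluding outliers beyond control limits, cut at about 13% in these data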
Target sequence (P49862 whole entry, looked up): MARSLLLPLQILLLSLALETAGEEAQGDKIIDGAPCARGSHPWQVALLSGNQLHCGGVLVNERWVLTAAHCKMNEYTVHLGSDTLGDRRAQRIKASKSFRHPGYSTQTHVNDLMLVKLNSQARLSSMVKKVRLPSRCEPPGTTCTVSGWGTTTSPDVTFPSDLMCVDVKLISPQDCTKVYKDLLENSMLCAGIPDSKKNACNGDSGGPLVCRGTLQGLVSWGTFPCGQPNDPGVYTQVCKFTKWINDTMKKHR
PLCgamma1 ctr = counter-screen for PLC-beta3 inhibitors: inhibitors of human PLC-gamma1; shares compounds with PLC-gamma1 inh; purified PLC-gamma1, fluorogenic substrate, fluorescence; inhibition, % at 12.3 µM; 3,300 compounds, 3.1% hits; AID 743258
PLCbeta3 conf = human PLC-beta3 inhibition, confirmation; shares compounds with PLC-gamma1 inh; purified PLC-beta3, fluorogenic substrate fluorescence; inhibition, % at 12.3 µM; 3,300 compounds, 1% hits; AID 743261; in the data active = inhibition above about 11%
Large screens that a line does not name were inactive (follow-up assays come after a bar, where shown). Rule as the data show it, unless noted: active = inhibition above about 9.5%; inactive = the rest.

COC(=O)Nc1cc([N+](=O)[O-])ccc1OC	PLC-gamma1 inh 10.0 | PLCgamma1 ctr inactive | PLCbeta3 conf inactive
OCCCc1nc2ccccc2n1CCCCOc1ccccc1	PLC-gamma1 inh 10.8 | PLCgamma1 ctr inactive | PLCbeta3 conf inactive
O=C1CCC[C@H]2C[C@H](NCc3ccco3)CC[C@]23CCCN13	none (no result: KLK7 zymogen act)
Cc1ccc(NC(=O)CNCc2ccccc2OCC(=O)Nc2ccc(I)cc2)cc1	none
CCCn1c(C)c(CC(=O)Nc2ccc(N(C)c3ccccn3)cc2)c2ccccc21	none
C=CCN(C)C(C#Cc1ccccc1)Cc1ccccc1 (stereo not drawn)	none (no result: KLK7 zymogen act)
Cc1ccccc1NC(=S)NC1CCCC1	none
COC(=O)[C@@]12C[C@@H](CC(=O)N3CCOCC3)C(=O)N(CCc3ccc(OC)c(OC)c3)C1=CCC(C)(C)C2	none
CN[C@H]1C[C@H]2c3[nH]c4cccc(-c5cccc(C)c5)c4c3CCN2C(=O)[C@H]1[C@H](C)O	none
COc1cc(/C=N/NC(=O)c2cc(-c3ccccc3)nc3ccccc23)ccc1O	none
CCOC(=O)[C@@H]1[C@H]2COc3ccc(Br)cc3[C@@H]2N2C(=O)N(c3ccc(Br)cc3)C(=O)[C@]12C	none
NC(=O)c1ccc(NC(=O)COC(=O)CCC2CCCCC2)cc1	PLC-gamma1 inh 14 | PLCgamma1 ctr inactive | PLCbeta3 conf inactive
O=[N+]([O-])c1ccc(CSc2nc3ncc(Br)cc3[nH]2)cc1	PLC-gamma1 inh 11 | PLCgamma1 ctr inactive | PLCbeta3 conf inactive
CSc1ncccc1C(=O)NC1CCCc2c1cnn2-c1ccc(C)c(C)c1 (stereo not drawn)	PLC-gamma1 inh 11.4 | PLCgamma1 ctr inactive | PLCbeta3 conf inactive
C[C@@H]1OC(c2ccccc2)N(C)[C@H]2C[C@H]3c4[nH]c5cccc(-c6ccccc6)c5c4CCN3C[C@@H]12 (stereo partly drawn)	none
COc1ccc(CNC(=O)C2CCC(CNS(=O)(=O)c3ccc(C)cc3)CC2)cc1 (stereo not drawn)	PLC-gamma1 inh 10 | PLCgamma1 ctr inactive | PLCbeta3 conf inactive
CC(C)CCNC(=O)C(c1ccncc1)N(CC1CCCO1)C(=O)Cn1nnc(-c2ccc(F)cc2)n1 (stereo not drawn)	none
CC(=O)OCC(=O)Nc1ccc(Cl)cc1Cl	PLC-gamma1 inh 10.3 | PLCgamma1 ctr inactive | PLCbeta3 conf inactive
O=[N+]([O-])c1cccc(CON=Cc2cc(Cl)ccc2O)c1	none
O=C(O)c1ccc2c(c1)C(=O)/C(=C\c1ccco1)C2=O	PLC-gamma1 inh 36.2 | PLCgamma1 ctr 22.7 | PLCbeta3 conf inactive
Cc1ccc(Cn2nnc3c(=O)[nH]c(C4CCN(S(=O)(=O)c5ccc(C)cc5)CC4)nc32)cc1	none
N#Cc1c(NC(=O)CSc2nnnn2C2CCCC2)sc2c1CCCC2	PLC-gamma1 inh 10.0 | PLCgamma1 ctr inactive | PLCbeta3 conf inactive
COc1ccc([N+](=O)[O-])cc1NC(=O)CSCc1ccc(Br)cc1	PLC-gamma1 inh 10.6 | PLCgamma1 ctr inactive | PLCbeta3 conf inactive
CC1CCCN(C(=O)C23CCC(C)(C(=O)C2)C3(C)C)C1 (stereo not drawn)	PLC-beta3 inh 11 | PLCgamma1 ctr inactive | PLCbeta3 conf inactive
O=[N+]([O-])c1cc(C(F)(F)F)ccc1NCCCCNS(=O)(=O)c1ccc(Cl)cc1	PLC-beta3 inh 11.1 | PLCgamma1 ctr inactive | PLCbeta3 conf inactive
CCN(CC)CC(O)Cn1c2ccccc2c2ccccc21 (stereo not drawn)	PLC-gamma1 inh 11.6 | PLCgamma1 ctr inactive | PLCbeta3 conf inactive
C/C(=C/c1c[n+](Cc2ccc3c(c2)OCO3)c(N)[nH]1)Cn1[nH]c(=O)n(-c2ccccc2)c1=O	none
CC#CCN1C(=O)N[C@@H](c2ccccc2)C(C(=O)OC)=C1C	none
CCCCCN1CCCCC(NC(=O)c2c(F)cccc2F)C1=O (stereo not drawn)	none
COc1ccc(S(=O)(=O)N(CCc2ccccc2)CC(=O)NC(C)C)cc1	PLC-gamma1 inh 11 | PLCgamma1 ctr inactive | PLCbeta3 conf inactive
Cc1cc(C)cc(NC(=O)CCNC(=O)c2ccc([N+](=O)[O-])cc2)c1	PLC-gamma1 inh 10.2 | PLCgamma1 ctr inactive | PLCbeta3 conf inactive
O=[N+]([O-])c1ccc2c(c1)C(=NO)c1cc(Cl)c(Cl)cc1-2	none
COc1cc(CN2C[C@@H](CO)O[C@@H](n3cnc4c(N5CCOCC5)ncnc43)C2)cc(OC)c1OC	none
Cc1ccccc1CN[C@@H]1CC[C@@]23CCCN2C(=O)CCC[C@H]3C1	none (no result: KLK7 zymogen act)
C=CC[C@@H](CC(=O)N[C@H](CO)Cc1ccccc1)C(=O)N[C@@H](COC(=O)[C@H](CC=C)CC(=O)OC(C)(C)C)Cc1ccccc1	PLC-gamma1 inh 9.5 | PLCgamma1 ctr inactive | PLCbeta3 conf inactive
O=C(COc1ccccc1)NCC(=O)NC1CCCCC1	none
Clc1cccc(Cl)c1CON/C=N/c1ncnc2sccc12	none
O=C(OC12CCCN(C1)/C(=C/c1ccccc1)C2)c1cccc(F)c1 (stereo not drawn)	none
Cc1ccc(OC(C)C(=O)N(Cc2cccs2)C2CCS(=O)(=O)C2)cc1C (stereo not drawn)	PLC-gamma1 inh 9.8 | PLCgamma1 ctr inactive | PLCbeta3 conf inactive
OC(CN1CCCCC1)CN1CCCCC1	PLC-gamma1 inh 11.0 | PLCgamma1 ctr inactive | PLCbeta3 conf inactive
COc1ccc(C(C)NC(=S)NCc2ccc(F)cc2)cc1OC (stereo not drawn)	PLC-gamma1 inh 17 | PLCgamma1 ctr inactive | PLCbeta3 conf inactive
CC1(C)CC(=O)C=C(c2ccc(Oc3ccccc3)cc2)C1	PLC-gamma1 inh 10.4 | PLCgamma1 ctr inactive | PLCbeta3 conf inactive
O=C(NCc1cccs1)c1csc2c1CCCCC2	none
O=C(NCCc1ccccc1)OCc1cn(Cc2ccc(F)c(F)c2)nn1	none
CC(=O)NCCC(=O)Nc1sc2c(c1-c1nc3ccccc3[nH]1)CCCC2	none
CC(C)CCNC(=O)NC(=O)COC(=O)CCN=C1NS(=O)(=O)c2ccccc21	PLC-gamma1 inh 11 | PLCgamma1 ctr inactive | PLCbeta3 conf inactive
CC(=O)N1c2ccccc2C(=O)NCC1C(=O)NC(C)(C)C (stereo not drawn)	none
Cc1cc(C(=O)N2CCN(c3ccc([N+](=O)[O-])cc3)CC2)no1	PLC-gamma1 inh 9.5 | PLCgamma1 ctr inactive | PLCbeta3 conf inactive
Cc1ccc(/C=C/C(=O)NCc2cccs2)cc1	PLC-beta3 inh 12.8 | PLCgamma1 ctr inactive | PLCbeta3 conf inactive
COc1ccc(OC)c(S(=O)(=O)NCCCN2CCOCC2)c1	PLC-gamma1 inh 12 | PLCgamma1 ctr inactive | PLCbeta3 conf inactive
Cc1ccc(C)c(NC(=O)CN(C)C(=O)c2ccc(S(=O)(=O)N(C)c3ccccc3)cc2)c1	none
O=C(COc1ccc(F)c(Cl)c1)N[C@H]1CCCN(CC2CC2)C1	none (no result: KLK7 zymogen act)
Cc1ccc(NC(=O)c2ccc(-n3cccn3)c([N+](=O)[O-])c2)cc1	none
